hERG WT inh: KCNH2 (human, wildtype) channel inhibition. 340,000 tested, 0.37% active. U2OS, BacMam KCNH2, thallium flux FluxOr; hits give low values. activity change, % at 1.84 µM. Q12809;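 active means maximum activity change below -70%; inconclusive means maximum activity change between -70% and -50%; inactive means maximum activity change above -50%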
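U2OS cells were transduced with wild-type KCNH2 virus (2.03 x 10^8 / mL) for 4 h at room temperature, then cultured overnight at 37 C. Thallium flux was read with FluxOr dye. Rate constants were normalized to DMSO controls.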
KB-3-1 tox: KB-3-1 parental cell cytotoxicity; KB-3-1 viability, CellTiter-Glo ATP luminescence, 72 h; Potency, µM (doses to about 46.1 µM), actives largely listed as cytotoxic; 400,000 tested, 1.4% active; AID 1347075; further: nearly all actives have a fitted effect of over 60% in size
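Cytotoxicity measured as CellTiter-Glo luminescence after 72 h at 37 C. Compound titrations were pinned onto drug-naive KB-3-1 parental adenocarcinoma cells grown in DMEM with 10% FBS, and normalized data fitted to concentration-response curves.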
SW480 rereplic: induces DNA re-replication in SW480 colon adenocarcinoma cells; 340,000 tested, 1.8% active; SW480 DNA re-replication, Hoechst DNA content imaging, 48 h; Potency, µM (highest dose often 46.1 µM), hits mostly activators; AID 624297; further: nearly all actives have a fitted effect of over 55% in size
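Quantitative HTS format with DMSO vehicle controls; 48 hr drug incubation at 37 C, then 40 min Hoechst staining and scanning imager measurement at 405 nm excitation.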
KCNH2 3.1 inh: KCNH2 3.1 (human) potassium channel inhibition; U2OS KCNH2 3.1, thallium flux FluxOr; hits give low values; activity change, % (tested at about 1.8 µM); 340,000 tested, 0.95% active; AID 720553;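 active means maximum activity change below -70%; inconclusive means maximum activity change from -70% to -50%; inactive means maximum activity change above -50%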;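 further: thallium influx rate constant from kinetic fluorescence after stimulation buffer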
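FluxOr-based Tl+ influx in U2OS cells transduced with KCNH2 3.1 virus; rate constants normalized to DMSO controls.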
MCF10A rerep: DNA re-replication induction in MCF 10a cells; MCF 10A DNA re-replication, Hoechst nuclear intensity, 48 h; Potency, µM (highest dose often 46.1 µM), usual class: activators; 350,000 tested, 2.9% active; AID 624296; further: nearly all actives have a fitted effect of over 50% in size
KB-V1 MDR tox: kills drug-selected multidrug resistant KB-V1 cells; Potency, µM (series often up to 46.1 µM), most hits filed as cytotoxic; KB-V1 MDR cells viability, CellTiter-Glo, 72 h; 400,000 tested, 3.4% active; further: nearly all actives have a fitted effect of over 60% in size
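Drug-selected KB-V1 cells, grown in DMEM lacking phenol red with 10% FBS, receive compound titrations; after three days at 37 degrees C, surviving cell ATP is quantified by CellTiter-Glo luminescence and responses normalized and curve-fitted.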
Numbers stand for hits. Rows were chosen to be rich in hits. Some 7.6% of all compounds tested hit in one or more screens of this group. Unless noted, the call rests on the fitted dose curve; in most records, active means well fitted curve in the direction sought with a large enough effect; inconclusive means small, poorly fitted or top-dose-only effect, or another doubt; inactive means no such curve, though single readings can be large; an effect the other way counts as inactive or inconclusive.

Results for Clc1cccc(OCCN2CCNCC2)c1 ?
KB-3-1 tox: inactive; SW480 rereplic: 18µM; KCNH2 3.1 inh: inactive; MCF10A rerep: inactive; KB-V1 MDR tox: inactive

How did CC(=O)c1ccccc1NCC(=O)Nc1ccc(C)cc1 do in these assays?
hERG WT inh: inactive; KB-3-1 tox: inactive; SW480 rereplic: inactive; KCNH2 3.1 inh: inactive; MCF10A rerep: inactive; KB-V1 MDR tox: inconclusive

How did CCN(CC)c1cc(C)c2cc(NC(=O)c3ccc(F)cc3Cl)ccc2n1 do in these assays?
KB-3-1 tox: inconclusive; KB-V1 MDR tox: inactive

How did CCOc1ccc(NC(=O)/C(C#N)=C/c2cn(CC(=O)O)c3ccccc23)cc1 do in these assays?
hERG WT inh: inactive; KB-3-1 tox: inactive; SW480 rereplic: inactive; KCNH2 3.1 inh: inactive; MCF10A rerep: inconclusive; KB-V1 MDR tox: inactive

What do the screens show for `CCCN1CCC(N2CCN(c3cccc(C(F)(F)F)c3)CC2)CC1`?
hERG WT inh: inactive; KB-3-1 tox: inactive; SW480 rereplic: inactive; KCNH2 3.1 inh: -97; MCF10A rerep: inconclusive; KB-V1 MDR tox: inactive

How did CN(C)c1ccc(NC(=S)Nc2ccc3c(c2)c(=O)n(C)n3-c2ccc(C(C)(C)C)cc2)cc1 do in these assays?
KB-3-1 tox: inactive; KB-V1 MDR tox: inactive

How did Cc1ccc(C)c(-n2c(-c3csc(C)c3)n[nH]c2=S)c1 do in these assays?
hERG WT inh: inactive; KB-3-1 tox: inactive; SW480 rereplic: inconclusive; KCNH2 3.1 inh: inactive; MCF10A rerep: inactive; KB-V1 MDR tox: 18µM

Results for N#Cc1c(CSCC(=O)O)cc(=O)n2c1[nH]c1ccccc12 ?
hERG WT inh: inactive; KB-3-1 tox: inactive; SW480 rereplic: inactive; KCNH2 3.1 inh: inactive; MCF10A rerep: inactive; KB-V1 MDR tox: inactive

Results for CCOc1ccccc1OCCCC(=O)N1CCN(S(=O)(=O)c2ccc(C)cc2)CC1 ?
hERG WT inh: inactive; KB-3-1 tox: inactive; SW480 rereplic: inactive; KCNH2 3.1 inh: inactive; MCF10A rerep: inactive; KB-V1 MDR tox: inactive

Results for C=CCn1c(SCc2nc3ccccc3[nH]2)nnc1-c1cccc(OC)c1 ?
hERG WT inh: inactive; KB-3-1 tox: inactive; SW480 rereplic: inactive; KCNH2 3.1 inh: inactive; MCF10A rerep: inactive; KB-V1 MDR tox: 3.7µM

How did COc1ccc(NS(=O)(=O)c2ccc(NS(=O)(=O)c3ccc(SC)cc3)cc2)c(OC)c1 do in these assays?
hERG WT inh: inactive; KB-3-1 tox: inactive; SW480 rereplic: inactive; KCNH2 3.1 inh: inactive; MCF10A rerep: inconclusive; KB-V1 MDR tox: inconclusive

How did Cc1cccc(C)c1C(O)c1ncc(-c2ccc(Cl)cc2)[nH]1 (stereo not given) do in these assays?
KB-3-1 tox: inactive; KB-V1 MDR tox: inactive

Results for COc1ccc(Nc2cc(C)nc3ccc(OC)cc23)cc1 ?
hERG WT inh: inactive; KB-3-1 tox: inactive; SW480 rereplic: inactive; KCNH2 3.1 inh: inactive; MCF10A rerep: inactive; KB-V1 MDR tox: inconclusive

What do the screens show for `CC1=C(C(=O)N2CCOCC2)CC(CC(=O)NCc2cccs2)C(=O)N1Cc1ccccc1` (stereo not given)?
KB-3-1 tox: inactive; KB-V1 MDR tox: inactive

Results for COc1ccc(NC(=O)CN(C)CC(=O)Nc2ccccc2SC)cc1 ?
hERG WT inh: inactive; KB-3-1 tox: inactive; SW480 rereplic: inactive; KCNH2 3.1 inh: inactive; MCF10A rerep: inactive; KB-V1 MDR tox: 20.6µM

Results for O=C1c2ccccc2NC(c2ccc(Br)s2)N1O (stereo not given) ?
hERG WT inh: inactive; KB-3-1 tox: inconclusive; SW480 rereplic: inactive; KCNH2 3.1 inh: inactive; MCF10A rerep: 23.1µM; KB-V1 MDR tox: inconclusive

How did O=C(Nc1ccc(S(=O)(=O)NC2=NCCCCC2)cc1)c1ccco1 do in these assays?
hERG WT inh: inactive; KB-3-1 tox: inactive; SW480 rereplic: inactive; KCNH2 3.1 inh: inactive; MCF10A rerep: inactive; KB-V1 MDR tox: inactive

How did N#Cc1c(C(F)(F)F)cc(=O)n2c1[nH]c1ccccc12 do in these assays?
hERG WT inh: inactive; KB-3-1 tox: inactive; SW480 rereplic: inconclusive; KCNH2 3.1 inh: inactive; MCF10A rerep: 18µM; KB-V1 MDR tox: inactive

How did O=C(COC(=O)c1cc(S(=O)(=O)N2CCCCC2)ccc1N1CCOCC1)c1ccccc1 do in these assays?
hERG WT inh: inactive; KB-3-1 tox: inactive; SW480 rereplic: inactive; KCNH2 3.1 inh: inactive; MCF10A rerep: inactive; KB-V1 MDR tox: 21µM

How did NC(=O)c1ccc(NC(=O)COC(=O)/C=C/c2cn(-c3ccccc3)nc2-c2cccnc2)cc1 do in these assays?
hERG WT inh: inactive; KB-3-1 tox: inactive; SW480 rereplic: 5.17µM; KCNH2 3.1 inh: inactive; MCF10A rerep: inactive; KB-V1 MDR tox: inactive

How did COc1ccccc1NC(=O)C(=O)NCC1CCCN1S(=O)(=O)c1cccs1 (stereo not given) do in these assays?
hERG WT inh: inactive; KB-3-1 tox: inactive; SW480 rereplic: inactive; KCNH2 3.1 inh: inactive; MCF10A rerep: inactive; KB-V1 MDR tox: 4.6µM

What do the screens show for `Cc1[nH]cnc1C(=O)N/N=C/c1c(Cl)cccc1Cl`?
hERG WT inh: inactive; KB-3-1 tox: 16µM; SW480 rereplic: inactive; KCNH2 3.1 inh: inactive; MCF10A rerep: inactive; KB-V1 MDR tox: 21µM

How did O=C(NNC(=S)Nc1cccc(C(F)(F)F)c1)c1ccc(Cl)cc1Cl do in these assays?
hERG WT inh: inactive; KB-3-1 tox: inconclusive; SW480 rereplic: inconclusive; KCNH2 3.1 inh: inactive; MCF10A rerep: 13µM; KB-V1 MDR tox: 18.4µM

How did CCN(CC)CC(=O)Nc1ccc(-c2nc3cc(NC(=O)CN(CC)CC)ccc3o2)cc1 do in these assays?
hERG WT inh: inactive; KB-3-1 tox: inconclusive; SW480 rereplic: inactive; KCNH2 3.1 inh: inactive; MCF10A rerep: inactive; KB-V1 MDR tox: 18.4µM

Results for CN(C)Cc1nc2c(c(=O)[nH]1)C1(CCCCC1)Cc1ccccc1-2 ?
hERG WT inh: inactive; KB-3-1 tox: inactive; SW480 rereplic: inactive; KCNH2 3.1 inh: inactive; MCF10A rerep: inconclusive; KB-V1 MDR tox: inactive

Results for COc1cccc(-c2cc(C(=O)N3CCN(C(=O)c4ccco4)CC3)[nH]n2)c1 ?
hERG WT inh: inactive; KB-3-1 tox: inactive; SW480 rereplic: inactive; KCNH2 3.1 inh: inactive; MCF10A rerep: inactive; KB-V1 MDR tox: inactive

What do the screens show for `CCCNC(=O)c1ccc(N2CCC3(CC2)CC(c2ccccc2)=NO3)c(NC(=O)Cc2ccc(F)cc2)c1`?
hERG WT inh: inconclusive; KB-3-1 tox: inactive; SW480 rereplic: inactive; KCNH2 3.1 inh: -77; MCF10A rerep: inactive; KB-V1 MDR tox: inactive

What do the screens show for `N=c1n(CCN2CCCC2)c2ccccc2n1CC(O)c1ccc(Cl)c(Cl)c1` (stereo not given)?
KB-3-1 tox: inactive; SW480 rereplic: inconclusive; KCNH2 3.1 inh: -84.3; MCF10A rerep: 23.1µM; KB-V1 MDR tox: inactive

Results for O=C(CCl)Nc1cccc(-c2cnc3ccccc3n2)c1 ?
hERG WT inh: inactive; KB-3-1 tox: 10µM; SW480 rereplic: 12µM; KCNH2 3.1 inh: inactive; MCF10A rerep: inconclusive; KB-V1 MDR tox: 13µM
